Laboratory results published in PubChem BioAssay (EPA / NIEHS).
“And” between values parts separate entries of the source, which are not always exact repeats. Identical values can stand only once. The source made the active and inactive calls. The calls were made as follows: active = hit-call score of the fitted dose curve at least 0.9, where 1 is the maximum; inactive = score below 0.9.

How the values were obtained:
[1] = read-out: Vascular endothelial growth factor receptor 2 (Homo sapiens) (UniProt P35968); assay: BSK_4H_VEGFRII: BioMAP Diversity Plus: 4H Assay for Vascular endothelial growth factor receptor 2 (VEGFR2) Biomarker Activity (AID 2283031); settings: primary human endothelial cells (HUVEC); actives raise or lower the signal;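 as to AC50: cell-surface VEGFR2 protein level quantified by ELISA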
Method in brief: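 In this multiplexed HUVEC system, biomarker ELISA was performed after 24 h chemical exposure. Parallel SRB staining (TCA fixation, 560 nm) tracked cytotoxicity; DMSO served as baseline.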

[2] = read-out: Human Leukocyte Antigen - DR isotype (HLADR), HLA-DRA (gene 3122); assay: BSK_BE3C_HLADR: BioMAP Diversity Plus: BE3C Assay for Human Leukocyte Antigen - DR isotype (HLADR) Biomarker Activity (AID 2283032); settings: primary human bronchial epithelial cells; actives raise or lower the signal
Method in brief: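 Human primary bronchial epithelial cells in the BE3C system were exposed to chemicals for 24 h, after which HLA-DR levels were quantified by ELISA. Activity was fitted bidirectionally, gain or loss of signal, against DMSO as negative control and baseline.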

[3] = read-out: Vascular cell adhesion molecule 1 (VCAM1), VCAM1 (gene 7412); assay: BSK_4H_VCAM1: BioMAP Diversity Plus: 4H Assay for Vascular cell adhesion molecule 1 (VCAM1) Biomarker Activity (AID 2283033); settings: primary human endothelial cells (HUVEC); actives raise or lower the signal
Method in brief: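 Primary human umbilical vein endothelial cells were exposed to chemicals for 24 h, after which VCAM-1 was quantified by ELISA. Responses were fitted bidirectionally against DMSO as negative control and activity baseline.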

[4] = read-out: Interferon-gamma inducible Protein 10 (IP10), CXCL10 (gene 3627); assay: BSK_BE3C_IP10: BioMAP Diversity Plus: BE3C Assay for Interferon-gamma inducible Protein 10 (IP10) Biomarker Activity (AID 2283034); settings: primary human bronchial epithelial cells; actives raise or lower the signal
Method in brief: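 Human primary bronchial epithelial cells were exposed to chemicals for 24 hours, after which IP-10 levels were measured by ELISA. Data were fitted bidirectionally against DMSO, which served as the negative control and activity baseline.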

[5] = read-out: Monokine induced gamma interferon (MIG), CXCL9 (gene 4283); assay: BSK_BE3C_MIG: BioMAP Diversity Plus: BE3C Assay for Monokine induced gamma interferon (MIG) Biomarker Activity (AID 2283035); settings: primary human bronchial epithelial cells; actives raise or lower the signal
Method in brief: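 ELISA read-out of MIG in human lung bronchial epithelial primary cultures, 24 h post-dosing. Bidirectional curve fit vs DMSO baseline.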

[6] = read-out: Plasminogen activator inhibitor-1 (PAI1), SERPINE1 (gene 5054); assay: BSK_BE3C_PAI1: BioMAP Diversity Plus: BE3C Assay for Plasminogen activator inhibitor-1 (PAI1) Biomarker Activity (AID 2283037); settings: primary human bronchial epithelial cells; actives raise or lower the signal
Method in brief: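 Human primary bronchial epithelial cells were exposed to chemical for 24 h, then PAI-1 was quantified by ELISA. Activity was fitted bidirectionally relative to the DMSO negative control baseline.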

[7] = read-out: urokinase plasminogen activator (uPA), PLAU (gene 5328); assay: BSK_BE3C_uPA: BioMAP Diversity Plus: BE3C Assay for urokinase plasminogen activator (uPA) Biomarker Activity (AID 2283038); settings: primary human bronchial epithelial cells; actives raise or lower the signal
Method in brief: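 Using confluent primary human lung bronchial epithelial cultures, we dosed chemicals, waited 24 h, then ran a uPA ELISA, fitting bidirectionally against DMSO.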

[8] = read-out: Urokinase-type plasminogen activator receptor (uPAR), PLAUR (gene 5329); assay: BSK_BE3C_uPAR: BioMAP Diversity Plus: BE3C Assay for Urokinase-type plasminogen activator receptor (uPAR) Biomarker Activity (AID 2283039); settings: primary human bronchial epithelial cells; actives raise or lower the signal
Method in brief: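 Primary human bronchial epithelial cells were dosed with chemical and harvested 24 h later; uPAR was quantified by ELISA. Activity was fitted bidirectionally against DMSO as negative control and baseline.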

[9] = read-out: Interleukin-6 (IL6), IL6 (gene 3569); assay: BSK_CASM3C_IL6: BioMAP Diversity Plus: CASM3C Assay for Interleukin-6 (IL6) Biomarker Activity for (AID 2283040); settings: primary human coronary artery smooth muscle cells; actives raise or lower the signal
[10] = read-out: Tissue plasminogen activator (tPA), PLAT (gene 5327); assay: BSK_BE3C_tPA: BioMAP Diversity Plus: BE3C Assay for Tissue plasminogen activator (tPA) Biomarker Activity (AID 2283041); settings: primary human bronchial epithelial cells; actives raise or lower the signal
Method in brief: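 Human primary bronchial epithelial cells were dosed with chemical and tPA biomarker levels measured by ELISA 24 hours later. Activity was fitted bidirectionally against DMSO as negative control and baseline.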

Measured: AC50

CS(=O)(=O)OCCCCOS(C)(=O)=O
inactive: all assays above

O=C(Nc1ccc2c(O)c(N=Nc3ccc(N=Nc4ccc(S(=O)(=O)O)cc4)cc3)c(S(=O)(=O)O)cc2c1)c1ccccc1
active: [10] 5.36 µM and 5.91 µM
inactive: all other assays above

CCN(CC)C(=O)N(CC)CC
inactive: all assays above

COc1cc(Cl)c(OC)cc1N
inactive: all assays above

CC(=O)C1(C)CC2=C(CCCC2(C)C)CC1C (centres undefined)
active: [1] 5.33 µM | [2] 13.8 µM | [3] 9.63 µM | [4] 25.6 µM | [5] 34.9 µM | [6] 20 µM | [7] 20 µM | [8] 20 µM | [9] 14 µM | [10] 12.7 µM

O=C1OC2(c3ccccc31)c1ccc(O)c(Br)c1Oc1c2ccc(O)c1Br
active: [1] 13.7 µM | [2] 10.3 µM | [3] 20 µM | [10] 20 µM
inactive: all other assays above

CC(C=O)Cc1ccc(C(C)(C)C)cc1 (centres undefined)
active: [1] 32.9 µM | [2] 28.9 µM | [3] 34.5 µM | [4] 29.7 µM | [9] 28.5 µM | [10] 24.8 µM
inactive: [5] | [6] | [7] | [8]

CC1(C)C2=CCCC(C)(C)[C@]23CC[C@H]1C3
active: [2] 20 µM | [4] 20 µM | [9] 30.2 µM | [10] 31.5 µM
inactive: all other assays above

CSCCC=O
inactive: all assays above

CCCCCCCCCCCCCCCC(=O)OC/C=C(C)/C=C/C=C(C)/C=C/C1=C(C)CCCC1(C)C
inactive: all assays above

CC(C)(N=C=O)c1cccc(C(C)(C)N=C=O)c1
inactive: all assays above

Cc1cc(CCC(=O)OCCOCCOCCOC(=O)CCc2cc(C)c(O)c(C(C)(C)C)c2)cc(C(C)(C)C)c1O
active: [4] 10.1 µM
inactive: all other assays above

C=C(C)[C@H]1CC=C(C)C(=O)C1
inactive: all assays above

c1ccc(Oc2ccccc2)cc1
active: [3] 28.8 µM
inactive: all other assays above

C[C@@H]1CCN(C(=O)[C@H](CCCN=C(N)N)NS(=O)(=O)c2cccc3c2NC[C@H](C)C3)[C@@H](C(=O)O)C1
inactive: all assays above

CC=Cc1ccc(OCC)c(O)c1
inactive: all assays above

CS(=O)(=O)c1ccc(C2=C(c3ccccc3)C(=O)OC2)cc1
inactive: all assays above

CC(=O)c1c(C)c([N+](=O)[O-])c(C(C)(C)C)c([N+](=O)[O-])c1C
inactive: all assays above

CN(c1nccc(=O)[nH]1)C1CCN(c2nc3ccccc3n2Cc2ccc(F)cc2)CC1
active: [3] 0.0185 µM
inactive: all other assays above

CC(C)(C)CC(C)(C)c1ccc(OCCOCC[N+](C)(C)Cc2ccccc2)cc1
inactive: [10]
active: [2] 7.59 µM | [3] 7.35 µM | [4] 8.05 µM | [5] 8.97 µM | [6] 0.992 µM | [7] 5 µM | [8] 3.16 µM | [9] 8 µM

COc1ccc(CCN2CCC(Nc3nc4ccccc4n3Cc3ccc(F)cc3)CC2)cc1
active: [2] 7.88 µM | [3] 0.0041 µM
inactive: all other assays above

O=C1c2ccccc2C(=O)c2c(O)ccc(O)c21
inactive: all assays above

O=CN1CCOCC1
inactive: all assays above
